Screening results (PubChem)
D2 ag-1 – Beta-Arrestin HTS for Positive Allosteric Modulators of the Human D2 Dopamine Receptor: Agonists; AID 624465, 2012; activation, % (concentration not given with the values); D(2) dopamine receptor (Homo sapiens), P14416; DiscoveRx PathHunter D2 beta-arrestin, luminescence, 90 min; 100% = 57 uM dopamine signal; 0.084% of 360,000 active; in the data active = activation above about 40%; inconclusive = between about 15% and that limit
Target sequence (P14416 whole entry, looked up): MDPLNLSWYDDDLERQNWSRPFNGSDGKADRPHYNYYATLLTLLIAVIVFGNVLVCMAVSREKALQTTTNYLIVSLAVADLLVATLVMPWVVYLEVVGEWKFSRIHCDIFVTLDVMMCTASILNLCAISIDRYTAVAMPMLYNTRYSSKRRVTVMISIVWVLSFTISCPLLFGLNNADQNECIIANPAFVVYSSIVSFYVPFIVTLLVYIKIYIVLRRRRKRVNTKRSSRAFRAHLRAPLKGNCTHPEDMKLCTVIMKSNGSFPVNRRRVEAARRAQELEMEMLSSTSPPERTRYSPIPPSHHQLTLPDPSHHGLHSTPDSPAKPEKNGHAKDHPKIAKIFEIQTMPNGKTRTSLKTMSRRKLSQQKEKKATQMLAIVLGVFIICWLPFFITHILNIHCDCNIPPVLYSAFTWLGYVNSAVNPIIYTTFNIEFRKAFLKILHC
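Agonist mode: compounds alone added to overnight-plated D2 PathHunter cells for 90 min at 37 C, with 57 uM final dopamine (EC100) defining full response. Beta-arrestin recruitment detected by chemiluminescent reagent, read after 1 h at ambient temperature.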
D2 PAM-1 – HTS Assay for Positive Allosteric Modulators of the Human D2 Dopamine Receptor: Primary Screen for Potentiators; D(2) dopamine receptor (Homo sapiens), P14416; HEK293 T-REx D2, calcium flux, EC20 dopamine potentiation; potentiation, % at 10 µM; 0.34% of 340,000 active; AID 485347, 2010;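 active = potentiation over 3 SD above the plate norm, cut at about 30% in these data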; also: 0% is about no effect
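Tetracycline-induced HEK293 T-REx cells force-coupled to calcium signalling expressed D2; compounds were pin-added after a 10 s baseline, read kinetically 180 s, then an EC20 dopamine challenge followed with a further 180 s calcium read.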
D2 PAM-2 – Beta-Arrestin HTS for Positive Allosteric Modulators of the Human D2 Dopamine Receptor: Potentiators | AID 624464, 2012 | potentiation, % (test concentration not listed) | 0.23% of 360,000 active | DiscoveRx D2 beta-arrestin cells, luminescence, 90 min; 100% = 57 uM dopamine signal | D(2) dopamine receptor (Homo sapiens), P14416; in the data active = potentiation above about 50%; inconclusive = mostly about 30% to 49%
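D2 cells co-treated with compound plus 50 nM dopamine (EC20) for 90 min at 37 deg C to detect potentiation. Beta-arrestin recruitment was read as enzyme-fragment luminescence after 1 h at ambient temperature. Full response was set by 57 uM dopamine.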
D2 antagonist – HTS Assay for Allosteric Antagonists of the Human D2 Dopamine Receptor: Primary Screen for Antagonists; D(2) dopamine receptor (Homo sapiens), P14416; HEK293 TREx D2 cells, calcium flux, dopamine EC80; inhibition, % at 10 µM; 2% of 340,000 active; AID 485344, 2010; in the data active = inhibition above about 30%; inactive = below that, where a call was filed; also: 0% is about no effect
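Antagonism is scored as inhibition of an EC80 dopamine-evoked calcium signal in a force-coupled, tetracycline-inducible HEK293 T-REx D2 line, with compound present 180 s before agonist.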
D2 ag-2 – HTS Assay for Allosteric Agonists of the Human D2 Dopamine Receptor: Primary Screen for Agonists | 0.53% of 340,000 active | D(2) dopamine receptor (Homo sapiens), P14416 | activation, % at 2 µM | HEK293 T-REx D2 cells, calcium flux agonist mode;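 active = activation over 3 SD above normal in the single-dose calcium agonist read, cut at about 30% in these data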; also: 0% is about no effect
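Tetracycline-induced HEK293 Trex cells with D2 receptor force-coupled to calcium signaling, plated overnight at 30 C and loaded with no-wash calcium dye. Calcium flux read kinetically for 180 s after compound addition; responses flag agonists.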
Numbers without * were called inactive; ? = inconclusive; . = no result given. Compounds with a hit are over-represented: about 2.4% of the library has one in this group of screens.

SMILES | D2 ag-1 | D2 PAM-1 | D2 PAM-2 | D2 antagonist | D2 ag-2
CC1=C(C(=O)N(C)C)CC(CC(=O)NC2CCCC2)C(=O)N1Cc1ccccc1 (stereo not drawn) | -5.6 | . | -0.8 | . | .
CC(=O)Nc1cccc(NC(=O)CSc2cn(CC(=O)N(C(C)C)C(C)C)c3ccccc23)c1 | . | -5.5 | . | . | 2.6
CC1=C(C(=O)NCCN2CCN(C)CC2)C2(CCC(C)CC2)OC1=O (stereo not drawn) | -0.9 | 22.8 | -7.3 | 61.5* | 0.1
COCCNc1ccc(-c2nc(-c3ccccn3)no2)cc1[N+](=O)[O-] | . | -0.8 | . | . | -0.2
O=C(COc1ccc(Br)cc1)Nc1ccc2c(c1)C(=O)NC2=O | -3.5 | -14.7 | -9.3 | 33.4* | 0.4
O=C(N/N=C/c1cccc([N+](=O)[O-])c1)c1ccc(Br)cc1 | 2.0 | 6.0 | -9.2 | 2.9 | -0.1
Cc1ccc(NS(=O)(=O)c2cc(Br)cnc2N)cc1C | 5.2 | 6.5 | -8.3 | -27.4 | 0.1
COc1ccc(C(=O)N(Cc2sccc2C)C2CCS(=O)(=O)C2)cc1 (stereo not drawn) | 2.9 | 0.0 | -14.3 | 37.8* | -0.8
Cc1cc(NC(=O)CN2CC(C)OC(C)C2)n(-c2nc3ccccc3s2)n1 (stereo not drawn) | -1.6 | 9.1 | -12.5 | 34.3* | 0.1
COc1ccc(-n2nc(C(N)=O)c(O)cc2=O)cc1 | 2.6 | -5.2 | -3.2 | 32.1* | 0.9
CC1=Nc2ccc(Br)cc2C(c2ccccc2)N1CC(=O)NN (stereo not drawn) | -6.2 | -25.0 | -4.9 | 36.1* | -2.1
O=C(COC(=O)/C=C/c1ccc(S(=O)(=O)N2CCOCC2)cc1)NCc1ccc(Cl)cc1 | -5.2 | -15.3 | -14.3 | 46.5* | 0.5
O=C(O)CN=C1CC(c2ccccc2)CC(=O)/C1=C(/O)CCCN1C(=O)c2ccccc2C1=O (stereo not drawn) | -1.7 | 30.6* | 0.6 | -5.7 | 0.5
Cc1ccc(C)c(N2CCN(CCCc3ccccc3)CC2)c1 | -5.9 | -25.2 | -4.6 | 51.3* | 1.6
CCOC(=O)N1CCC(NC(=O)C(NS(=O)(=O)c2cccc3nsnc23)c2ccccc2)CC1 (stereo not drawn) | 3.7 | 1.3 | -6.1 | 7.3 | -0.6
CCn1c(CNC(=O)C23CC4CC(CC(C4)C2)C3)nnc1SCC(=O)Nc1nnc(C)s1 | -1.2 | 43.4* | 1.5 | 0.2 | 0.2
O=C(c1cccc(Br)c1)N1CCN(C(=O)N2CCOCC2)CC1 | -2.2 | -5.0 | -21.7 | 18.5 | 0.8
COc1ccccc1N1CCN(C(CNS(=O)(=O)c2cccs2)c2cccnc2)CC1 (stereo not drawn) | -3.4 | -8.9 | -15.6 | 6.9 | 5.7
Cc1cc(C(=O)NCC2CCCCC2)ccc1[N+](=O)[O-] | -1.2 | . | -14.6 | -3.2 | 3.5
COc1ccc(Cl)cc1Nc1nc(C)cc(=O)[nH]1 | 2.0 | -27.8 | -33.1 | 74.4* | 0.2
COc1ccccc1CNC(=O)CN1C(=O)CSc2c1c(C)nn2-c1ccccc1 | . | -1.0 | . | . | 0.8
COc1cc(NS(=O)(=O)c2ccc(-c3cc(C)no3)cc2)cc(OC)c1 | . | 5.0 | . | . | -0.4
O=C1C(=NO)CCc2ccccc21 | ? | . | 79.9* | . | .
CN(CC(=O)Nc1ccc(S(=O)(=O)N2CCCC2)cc1)CC(=O)Nc1ccc(F)c(F)c1F | 0.8 | 5.6 | 0.0 | 12.1 | 1.8
Nc1nc(N)nc(-c2cccc(Cl)c2)n1 | -2.2 | -2.9 | -9.5 | 32.1* | 0.2
SMILES | D2 ag-1 | D2 PAM-1 | D2 PAM-2 | D2 antagonist | D2 ag-2
C=CCN(CC=C)C(=O)Cc1ccc(F)cc1 | -0.3 | -4.2 | -4.1 | 31.1* | 0.0
COCCCNC(=O)c1cn(Cc2c(F)cccc2Cl)nn1 | -1.1 | -8.7 | 5.5 | 32.0* | -1.0
COc1ccc(NC(=O)NCc2ccncc2)c(OC)c1 | -0.5 | -4.7 | -31.6 | 6.2 | -1.0
Cc1cccc(NC(=S)N(CCCN2CCOCC2)C(C)c2cc3ccccc3o2)c1C (stereo not drawn) | 0.7 | . | -18.8 | -22.4 | 0.0
Cc1cccc(C(=O)Nc2ccc(O)c3c(=O)cc(-c4ccccc4Cl)oc23)c1 | -6.0 | -3.2 | -6.7 | 30.9* | 0.4
N#CCSCC(=O)Nc1ccc(Br)cc1 | -3.7 | -0.2 | -7.9 | 11.5 | -0.5
COc1cc(CC2COC(c3ccc(O)c(OC)c3)C2COC(C)=O)ccc1O (stereo not drawn) | -8.0 | 17.0 | -24.5 | 44.7* | 0.5
N#Cc1cnc(SCC(=O)Nc2ccccc2C(F)(F)F)nc1N | -0.3 | -0.7 | -7.4 | 32.0* | 1.3
Cc1ccc(OC(=O)COc2ccccc2C)cc1 | -1.2 | 7.0 | 1.6 | -15.3 | -0.6
NNC(=O)CN1C(CN2CCOCC2)=Nc2ccc(Br)cc2C1c1ccccc1 (stereo not drawn) | -0.1 | -24.5 | -13.0 | 83.0* | 1.2
CCOC(=O)c1c(NC(=O)C[n+]2ccccc2)sc2c1CCCC2 | -4.3 | -21.9 | -38.5 | 45.8* | -0.1
COc1ccc(/C=C2\SC(N)=NC2=O)cc1Br | 1.5 | -1.8 | -0.4 | -8.4 | -0.5
O=C(Nc1cc(F)ccc1F)c1ccc2c(c1)nnn2C1CCCC1 | . | 8.5 | . | . | 0.1
CCc1nc2c(OCc3ccc(F)c(F)c3)cccn2c1N(C)C(=O)c1ccc(OC)cc1 | -3.0 | . | -14.9 | . | .
NC(=O)C1(N2CCCCC2)CCN(CC(=O)Nc2cc(Cl)ccc2Cl)CC1 | -1.4 | -24.8 | -10.6 | 43.4* | 0.4
O=C1CC(N2CCC(O)(c3ccc(Cl)cc3)CC2)C(=O)N1 (stereo not drawn) | -4.7 | 15.7 | -2.7 | 31.3* | 0.9
OC(COCc1cccs1)CN1CCN(c2cccc(C(F)(F)F)c2)CC1 (stereo not drawn) | -0.2 | -19.4 | -27.7 | 50.4* | 1.8
COc1ccc(C(=O)NCC(=O)N2CC=C(c3ccccc3)CC2)cc1OC | 3.6 | -9.1 | -5.4 | -6.6 | 0.4
CCCc1cc(=O)[nH]c(SCC(=O)NC2CCCCCCC2)n1 | -1.5 | . | -4.8 | . | .
CCN1CCN(C(=O)c2cccc(OC3CCN(S(=O)(=O)N(C)C)CC3)c2)CC1 | -6.5 | 36.0* | -12.0 | 2.2 | 0.9
Cc1ccc(COC(=O)c2cccc(S(=O)(=O)N3CCCCC3)c2)cc1 | -7.1 | 13.4 | -20.1 | -14.9 | -1.4
Cc1cc(NC(=O)CCC(=O)N(Cc2ccco2)C2(C(=O)NC3CCCC3)CCC(C)CC2)no1 (stereo not drawn) | -0.8 | 4.3 | -12.1 | -0.2 | -0.3
